Results from PubChem BioAssay (Tox21).
“And” between values parts separate entries of the source, which are not always exact repeats. Identical values can stand only once. Inconclusive results are not listed. Where a call stands in place of a potency, no number is given. The source made the active and inactive calls. Calls follow the shape of the dose curve; as a rule, active = well fitted curve in the direction sought with a large enough effect in the repeat runs; inconclusive = weak or mixed curves; inactive = no such curve, though single readings can be large; an effect the other way counts as inactive or inconclusive.

experiment: qHTS RealTime-Glo MT Cell Viability Assay in HEK293 cells - 8 hour (AID 1224887); conditions: RealTime-Glo luminescence; series mostly up to 76.8 µM; also: nearly all actives have a fitted effect of over 50% in size; also: potency is read from the fitted curve at half-maximal effect
Summary of the method: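 HEK293 + NanoLuc + prosubstrate, 600 cells/well; 5 h, 37 C/5% CO2; compound 23 nL in DMSO by pintool; 37 C; luminescence read at 0, 8, 16, 24, 32 and 40 h time points.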

Row | Compound | Potency
1 | N#CCCCCC#N | inactive
2 | N#Cc1c(Cl)c(Cl)c(Cl)c(C#N)c1Cl | 12.1 µM (active) and 17.4 µM (active)
3 | COc1ccc(CO)cc1 | inactive
4 | NN=C(N)N | inactive
5 | OC(c1ccc(Cl)cc1)(c1cncnc1)c1ccccc1Cl (stereo not given) | 22.3 µM (active)
6 | Cl | inactive
7 | CC(C)(c1ccccc1)c1ccc(O)c(C(C)(C)c2ccccc2)c1 | 21.7 µM (active) and 30.9 µM (active)
8 | CC(C)(c1ccccc1)c1ccc(O)cc1 | 48.6 µM (active) and 34.7 µM (active)
9 | COP(=O)(NC(C)=O)SC (stereo not given) | inactive
10 | CC(O)CN(CC(C)O)CC(C)O (stereo not given) | inactive
11 | CCCCSP(=O)(SCCCC)SCCCC | inactive
12 | O=P(OCCCl)(OCCCl)OCCCl | inactive
13 | CCOS(=O)(=O)OCC | inactive
14 | CC(C)(O)C#N | inactive
15 | CS(=O)(=O)NC(=O)c1cc(Oc2ccc(C(F)(F)F)cc2Cl)ccc1[N+](=O)[O-] | inactive
16 | Nc1ccc([N+](=O)[O-])cc1N | inactive
17 | Oc1ccc(Cl)cc1Cc1ccccc1 | 21.9 µM (active) and 26.3 µM (active) and 21.3 µM (active)
18 | NC(=O)CN1CCCC1=O | inactive
19 | COc1ccc(C=O)cc1OC | inactive
20 | Brc1ccc(Br)cc1 | inactive
21 | [CH3][Sn]([Cl])([Cl])[Cl] | inactive
22 | O=C1C(Cl)=C(Cl)C(=O)c2ccccc21 | 6.19 µM (active) and 7.76 µM (active)
23 | O=S(=O)(O)C(F)(F)C(F)(F)C(F)(F)C(F)(F)C(F)(F)C(F)(F)C(F)(F)C(F)(F)F | inactive
24 | CCCCOCC1CO1 (stereo not given) | inactive
25 | ClCC(Cl)CCl | inactive
26 | O=C1Nc2ccc(Cl)cc2C(c2ccccc2)=NC1O (stereo not given) | inactive
27 | ClC(Cl)(Cl)Br | inactive
28 | Clc1ccccc1-c1nnc(-c2ccccc2Cl)nn1 | inactive
29 | CC1CC(=O)O1 (stereo not given) | inactive
30 | CCOP(=O)(OCC)OCC | inactive

experiment: A CellTox Green Cytotoxicity Assay to monitor cytotoxicity in HEK293 cells - 16 hour (AID 1224888); conditions: CellTox Green fluorescence; series mostly up to 76.8 µM; also: nearly all actives have a fitted effect of over 35% in size; also: potency is read from the fitted curve at half-maximal effect
Summary of the method: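 Tox21 screen in HEK293: membrane-impermeant cyanine dye fluoresces on binding dead-cell DNA; compound pinned 5 h post-seeding, plates held at 37 C, signal read repeatedly through 40 h.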

Row | Compound | Potency
31 | N#CCCCCC#N | inactive
32 | COP(=S)(OC)Oc1ccc(S(=O)(=O)N(C)C)cc1 | inactive
33 | N#Cc1c(Cl)c(Cl)c(Cl)c(C#N)c1Cl | 12.1 µM (active) and 8.71 µM (active)
34 | C[C@]12CC[C@H]3[C@@H](CCC4=CC(=O)CC[C@@H]43)[C@@H]1CC[C@@H]2O | inactive
35 | COc1ccc(CO)cc1 | inactive
36 | CCC(=O)Nc1ccc(Cl)c(Cl)c1 | inactive
37 | NN=C(N)N | inactive
38 | Cl | inactive
39 | CC(C)(c1ccccc1)c1ccc(O)c(C(C)(C)c2ccccc2)c1 | 43.2 µM (active)
40 | CC(C)(c1ccccc1)c1ccc(O)cc1 | 24.3 µM (active) and 43.6 µM (active)
41 | COP(=O)(NC(C)=O)SC (stereo not given) | inactive
42 | COC(=O)Nc1nc2ccccc2[nH]1 | inactive
43 | CC(O)CN(CC(C)O)CC(C)O (stereo not given) | inactive
44 | CCCCSP(=O)(SCCCC)SCCCC | inactive
45 | O=P(OCCCl)(OCCCl)OCCCl | inactive
46 | CCOS(=O)(=O)OCC | inactive
47 | CC(C)(O)C#N | inactive

Row | Compound | Potency
48 | CS(=O)(=O)NC(=O)c1cc(Oc2ccc(C(F)(F)F)cc2Cl)ccc1[N+](=O)[O-] | inactive
49 | Nc1ccc([N+](=O)[O-])cc1N | inactive
50 | CCC1(c2ccc(N)cc2)CCC(=O)NC1=O (stereo not given) | inactive
51 | NC(=O)CN1CCCC1=O | inactive
52 | COc1ccc(C=O)cc1OC | inactive
53 | O=C(O)c1nn(Cc2ccc(Cl)cc2Cl)c2ccccc12 | inactive
54 | Brc1ccc(Br)cc1 | inactive
55 | [CH3][Sn]([Cl])([Cl])[Cl] | inactive
56 | O=C1C(Cl)=C(Cl)C(=O)c2ccccc21 | 4.91 µM (active)
57 | N#Cc1nn(-c2c(Cl)cc(C(F)(F)F)cc2Cl)c(N)c1S(=O)C(F)(F)F (stereo not given) | inactive
58 | ClCC(Cl)CCl | inactive
59 | O=C1Nc2ccc(Cl)cc2C(c2ccccc2)=NC1O (stereo not given) | inactive
60 | ClC(Cl)(Cl)Br | inactive
61 | CC1=C(C(=O)Nc2ccccc2)SCCO1 | inactive
62 | Clc1ccccc1-c1nnc(-c2ccccc2Cl)nn1 | inactive
63 | CC1CC(=O)O1 (stereo not given) | inactive
64 | CCOP(=O)(OCC)OCC | inactive

experiment: qHTS RealTime-Glo MT Cell Viability Assay in HepG2 cells - 0 hour (AID 1224889); conditions: RealTime-Glo luminescence; series mostly up to 76.8 µM; also: nearly all actives have a fitted effect of over 50% in size
Summary of the method: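 qHTS, HepG2, 600 cells/well, RealTime-Glo (NanoLuc + prosubstrate) added with cells; 5 h preincubation; DMSO compound addition; 37 C; luminescence at 0/8/16/24/32/40 h.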

Row | Compound | Potency
65 | N#CCCCCC#N | inactive
66 | COP(=S)(OC)Oc1ccc(S(=O)(=O)N(C)C)cc1 | inactive
67 | N#Cc1c(Cl)c(Cl)c(Cl)c(C#N)c1Cl | inactive
68 | C[C@]12CC[C@H]3[C@@H](CCC4=CC(=O)CC[C@@H]43)[C@@H]1CC[C@@H]2O | inactive
69 | COc1ccc(CO)cc1 | inactive
70 | CCC(=O)Nc1ccc(Cl)c(Cl)c1 | inactive
71 | NN=C(N)N | inactive
72 | OC(c1ccc(Cl)cc1)(c1cncnc1)c1ccccc1Cl (stereo not given) | inactive
73 | Cl | inactive
74 | CC(C)(c1ccccc1)c1ccc(O)c(C(C)(C)c2ccccc2)c1 | inactive
75 | CC(C)(c1ccccc1)c1ccc(O)cc1 | inactive
76 | COP(=O)(NC(C)=O)SC (stereo not given) | inactive
77 | COC(=O)Nc1nc2ccccc2[nH]1 | inactive
78 | CC(O)CN(CC(C)O)CC(C)O (stereo not given) | inactive
79 | CCCCSP(=O)(SCCCC)SCCCC | inactive
80 | O=P(OCCCl)(OCCCl)OCCCl | inactive
81 | CCOS(=O)(=O)OCC | inactive
82 | CC(C)(O)C#N | inactive

Row | Compound | Potency
83 | CS(=O)(=O)NC(=O)c1cc(Oc2ccc(C(F)(F)F)cc2Cl)ccc1[N+](=O)[O-] | inactive
84 | Nc1ccc([N+](=O)[O-])cc1N | inactive
85 | Oc1ccc(Cl)cc1Cc1ccccc1 | inactive
86 | CCC1(c2ccc(N)cc2)CCC(=O)NC1=O (stereo not given) | inactive
87 | NC(=O)CN1CCCC1=O | inactive
88 | COc1ccc(C=O)cc1OC | inactive
89 | O=C(O)c1nn(Cc2ccc(Cl)cc2Cl)c2ccccc12 | inactive
90 | Brc1ccc(Br)cc1 | inactive
91 | [CH3][Sn]([Cl])([Cl])[Cl] | inactive
92 | N#Cc1nn(-c2c(Cl)cc(C(F)(F)F)cc2Cl)c(N)c1S(=O)C(F)(F)F (stereo not given) | inactive
93 | CCCCOCC1CO1 (stereo not given) | inactive
94 | ClCC(Cl)CCl | inactive
95 | O=C1Nc2ccc(Cl)cc2C(c2ccccc2)=NC1O (stereo not given) | inactive
96 | ClC(Cl)(Cl)Br | inactive
97 | CC1=C(C(=O)Nc2ccccc2)SCCO1 | inactive
98 | Clc1ccccc1-c1nnc(-c2ccccc2Cl)nn1 | inactive
99 | CC1CC(=O)O1 (stereo not given) | inactive
100 | CCOP(=O)(OCC)OCC | inactive
